ChEMBL document CHEMBL3988442, “University of Dundee, Small-Polar-MMV Screening Library” (2021)
The whole screen tested about 48,000 compounds, of which about 13,000 (27%) showed an effect of 50% or more. The list shows a part of the results.

What follows are molecules tested on Wolbachia pipientis (assay: Anti-Wolbachia Cell-Based Screen). Details: 5 µM.
Assay type: functional
Parameters: scale not given: in the data most compounds retested in dose-response had high values

| Compound | Percent Effect |
| --- | --- |
| O=C(Cn1cnc2cc3c(cc21)OCCCO3)NC1CCCC1 | 88.37% |
| Cc1csc(CCNC(=O)c2ccc(N(C)C)c(F)c2)n1 | -10.73% |
| Cc1cc(N2CCCN(C(=O)CSCC3CC3)CC2)ccn1 | 97.17% |
| Cc1ccc(CC(=O)N2C[C@@H](CN(C)C)[C@@H](CO)C2)cc1C | -3.019% |
| Cc1nnc(N2C[C@H](OCCCn3cccn3)[C@H]3OCCC[C@H]32)s1 | 1.098% |
| COc1cccc(N2CCC(CNC(=O)N(C)Cc3ccco3)C2)c1 (centres undefined) | -2.761% |
| CCNC(=O)N1CCC(NC(=O)NCCc2cccc(C)c2)C1 (centres undefined) | -4.75% |
| COc1ccccc1C1CCN(C(=O)CN2C(=O)OC(C)(C)C2=O)CC1 | 112.8% |
| Cn1cccc1C(=O)N1C[C@@H]2C[C@@H](c3nc(C4CC4)cs3)O[C@@H]2C1.O=C(O)C(F)(F)F | 215.5% |
| Cl.O=S(=O)(N1CCCCC1)N1CCc2nc(C3CCNCC3)ncc2C1 | -9.776% |
| CC(C)CC(NCc1cscn1)c1ccccn1 (centres undefined) | 95.9% |
| Cn1c(SCC2OCCc3ccccc32)n[nH]c1=O (centres undefined) | -11.92% |
| C/C=C(\C)CN1C[C@@H](NC(=O)c2ccc(F)c(F)c2)C[C@H]1C(=O)NCC | -14.95% |
| Cc1cc(=O)n2nc(Oc3cccc(C(N)=O)c3)sc2n1 | 92.57% |
| CC1CN(C2CCN(Cc3nccn3CC(F)(F)F)CC2)CCO1 (centres undefined) | -6.653% |
| COc1ccccc1-c1cc(C(=O)N(C)C)c2cnn(C)c2n1 | 108% |
| CC(C#N)CSc1ccccc1NCC(=O)NC1CCCCC1 (centres undefined) | -11.09% |
| CCOCCCC(=O)N1CCN(c2cccc(OC)c2)C(C)C1 (centres undefined) | 5.389% |
| CNc1ncc(CN(C)C(=O)CCc2[nH]nc3c2CCCC3)cn1 | 98.75% |
| Cc1nc(C2CCCN(C(=O)c3cnc(C)s3)C2)no1 (centres undefined) | -5.153% |
| Cc1nc(C2CCCN(C(=O)C(C)(C)n3cc(Cl)cn3)C2)no1 (centres undefined) | -4.996% |
| CS(=O)(=O)N1CCCN(CCCSCc2ccccc2)CC1 | 0.2965% |
| N#CCCN(C(=O)COC1CCCC1)C1CC1 | -11.78% |
| CN(C)Cc1cnc2n1CCN(C(=O)Cc1ccsc1)CC2.O=C(O)C(F)(F)F | -7.652% |
| COc1cc2c(cc1OC)CN(C(C(=O)O)c1c(C)nn(C)c1C)CC2 (centres undefined) | 14.43% |
| CCCc1noc(CCC(=O)N2CCCC2c2ccsc2)n1 (centres undefined) | 2.757% |
| CC(C)(C)n1cc(CNC2CCN(C(=O)c3ccncc3)CC2)cn1 | -2.234% |

| Compound | Percent Effect |
| --- | --- |
| CC(=O)N1CC[C@]2(O)CCN(Cc3nc(C)c[nH]3)C[C@@H]2C1 | -2.174% |
| Cn1ccnc1CN1CCC2(CC1)CN(c1cncnc1)C(=O)CO2.O=C(O)C(F)(F)F | -21.12% |
| CCCNC(=O)c1ccc(S(=O)(=O)NC2(COC)CCCC2)cc1 | -2.263% |
| Cn1cc(C(=O)N2CCCC2c2ccc3c(c2)OCO3)ccc1=O (centres undefined) | 2.509% |
| CCc1nnc2n1CCN(C(=O)c1ccc3c(c1)NC(=O)CO3)C2 | -1.668% |
| OCC1CCCN1c1cc(NCCNc2ccccn2)ncn1 (centres undefined) | 1.6% |
| CCOc1cccc(COC(=O)c2ccc(F)cn2)n1 | -9.322% |
| Cc1n[nH]c(C)c1NC(=O)CN1CCCC1c1noc(C(C)C)n1 (centres undefined) | 106.9% |
| CN(C)C(=O)[C@H]1C[C@@H]2CN(S(=O)(=O)c3ccccc3)C[C@H]1O2 | 1.569% |
| CN(C)CCN1C[C@@H]2OCCN(Cc3cnn(C)c3)[C@@H]2C1 | -15.62% |
| CCc1noc(CN(C)Cc2cc(Br)ccc2OC)n1 | 4.438% |
| CS(=O)(=O)N1CCC(CNc2c(Cl)cccc2C#N)CC1 | 98.55% |
| CC(C)(CNc1cn[nH]c(=O)c1Cl)c1ccc2c(c1)OCCO2 | 14.36% |
| Cc1cc(C)n(C2CCCN(C(=O)c3ccnc(N(C)C)c3)C2)n1 (centres undefined) | -18.09% |
| Cc1n[nH]c(C2CN(C(=O)c3cc(C4CC4)[nH]n3)CCO2)n1 (centres undefined) | 6.266% |
| COCCNC(=O)Cn1cc2c(n1)c(C)nn2C | 124.1% |
| O=C(C1=CCCC1)N1CCC[C@]2(C[C@@H](OCc3ccccn3)CO2)C1.O=C(O)C(F)(F)F | 5.284% |
| NC(=O)c1nc2c(s1)CCN(Cc1ccccc1)CC2.O=C(O)C(F)(F)F | -10.1% |
| c1ccc(CN2CCC(Cc3noc(C4CC4)n3)CC2)cc1 | 27.3% |
| CCN(CC1CCOC1)C(=O)Nc1ccc(-n2cncn2)nc1 (centres undefined) | -5.162% |
| Cc1n[nH]c2ncc(CNC3CCCN(c4ncccn4)C3)cc12.Cl (centres undefined) | -16.46% |
| O=C(NCc1nnc2n1CCC2)N1CCC2(CCCCC2)CC1 | 10.88% |
| CC(C)c1nc(CN2CCCN(Cc3nnc(C4CC4)o3)CC2)no1 | 0.1522% |
| Cn1nc2c(cc1=O)CN(Cc1nc(C3CC3)no1)CC2 | 27.59% |
| CC(=O)N[C@@H]1CN(C(=O)c2cc(C)oc2C)C[C@H]1c1ccc(C)o1 | -1.342% |
| CCN1CCCC(c2nc(O)c3cc(C)ccc3n2)C1 (centres undefined) | 115.3% |
| CNC(=O)C1(c2cnccn2)CCCN1C(=O)c1ccccc1C (centres undefined) | 116.1% |
